Laboratory results published in PubChem BioAssay (EPA / NIEHS).
Activity calls are given as the source filed them. How the source made its calls: active means hit-call score of the fitted dose curve at least 0.9, where 1 is the maximum; inactive means score below 0.9.

Assays:
[1] = read-out: Cyclin D1 (CCND1), CCND1 (gene 595); assay: LTEA_HepaRG_CCND1: Life Technologies and Expression Analysis (LTEA) Assay for Cyclin D1 (CCND1) using HepaRG (AID 2283451); conditions: mRNA level, 48 h; actives raise or lower the signal;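 on AC50: TaqMan qRT-PCR transcript level normalised to ACTB GAPDH and POLR2A housekeeping genes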
In short: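 Differentiated HepaRG cells exposed 48 h in serum-free induction medium to eight half-log concentrations from 100 uM top, 0.5% DMSO, duplicates. CCND1 mRNA measured by Fluidigm TaqMan qRT-PCR, normalised to ACTB, GAPDH, POLR2A; bidirectional fit.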

[2] = read-out: catalase (CAT), CAT (gene 847); assay: LTEA_HepaRG_CAT: Life Technologies and Expression Analysis (LTEA) Assay for catalase (CAT) using HepaRG (AID 2283452); conditions: mRNA level, 48 h; actives raise or lower the signal;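 on AC50: TaqMan qRT-PCR signal normalized to ACTB GAPDH and POLR2A housekeeping genes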
In short: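 Differentiated HepaRG cells in serum-free induction medium were dosed 48 h in duplicate, eight half-log concentrations from 100 uM in 0.5% DMSO. Transcript measured by TaqMan qRT-PCR, normalised to ACTB/GAPDH/POLR2A, fitted bidirectionally against DMSO.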

[3] = read-out: flavin-containing dimethylaniline monooxygenases 3 (FMO3), FMO3 (gene 2328); assay: LTEA_HepaRG_FMO3: Life Technologies and Expression Analysis (LTEA) Assay for flavin-containing dimethylaniline monooxygenases 3 (FMO3) using HepaRG (AID 2283453); conditions: mRNA level, 48 h; actives raise or lower the signal
In short: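 Differentiated HepaRG cells in serum-free induction medium, exposed 48 h in duplicate to 8 half-log concentrations up to 100 uM in 0.5% DMSO. FMO3 mRNA by qRT-PCR, normalized to ACTB, GAPDH, POLR2A; bidirectional fit vs DMSO.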

[4] = read-out: Cytochrome P450 (CYP1A1), CYP1A1 (gene 1543); assay: LTEA_HepaRG_CYP1A1: Life Technologies and Expression Analysis (LTEA) Assay for Cytochrome P450 (CYP1A1) using HepaRG (AID 2283454); conditions: mRNA level, 48 h; actives raise or lower the signal
In short: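 Differentiated human HepaRG cells, after 48 h plating, exposed in duplicate for 48 h in serum-free induction medium to 8 half-log concentrations up to 100 uM in 0.5% DMSO. CYP1A1 mRNA by qRT-PCR, normalized to ACTB/GAPDH/POLR2A; bidirectional fit versus DMSO.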

[5] = read-out: CFLAR gene, CFLAR (gene 8837); assay: LTEA_HepaRG_CFLAR: Life Technologies and Expression Analysis (LTEA) Assay for CFLAR gene using HepaRG (AID 2283455); conditions: mRNA level, 48 h; actives raise or lower the signal
In short: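 HepaRG cells were plated for 48 h, switched to serum-free induction medium, then exposed in duplicate for 48 h to 8 concentrations (top 100 uM, half-log steps, 0.5% DMSO). CFLAR mRNA was measured by qRT-PCR, normalized to ACTB, GAPDH and POLR2A.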

[6] = read-out: Forkhead box O1 (FOXO1), FOXO1 (gene 2308); assay: LTEA_HepaRG_FOXO1: Life Technologies and Expression Analysis (LTEA) Assay for Forkhead box O1 (FOXO1) using HepaRG (AID 2283456); conditions: mRNA level, 48 h; actives raise or lower the signal
In short: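 Differentiated human HepaRG cells in serum-free induction medium were exposed in duplicate for 48 h to eight half-log concentrations (top 100 uM, 0.5% DMSO). FOXO1 mRNA was measured by TaqMan qRT-PCR, normalised to ACTB, GAPDH and POLR2A, and fitted bidirectionally against DMSO.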

[7] = read-out: growth arrest and DNA damage 45 (GADD45A), GADD45A (gene 1647); assay: LTEA_HepaRG_GADD45A: Life Technologies and Expression Analysis (LTEA) Assay for growth arrest and DNA damage 45 (GADD45A) using HepaRG (AID 2283458); conditions: mRNA level, 48 h; actives raise or lower the signal
In short: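 Cells plated and cultured 48 h, switched to serum-free induction medium, then dosed for 48 h (100 uM top, half-log dilutions, 0.5% DMSO). RNA was isolated and transcript measured by Fluidigm qRT-PCR.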

[8] = read-out: Forkhead box O3 (FOXO3), FOXO3 (gene 2309); assay: LTEA_HepaRG_FOXO3: Life Technologies and Expression Analysis (LTEA) Assay for Forkhead box O3 (FOXO3) using HepaRG (AID 2283459); conditions: mRNA level, 48 h; actives raise or lower the signal
In short: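 Differentiated human HepaRG cells in serum-free induction medium were exposed in duplicate for 48 h to eight half-log concentrations up to 100 uM in 0.5% DMSO. FOXO3 mRNA was quantified by qRT-PCR, normalized to ACTB, GAPDH and POLR2A, with bidirectional fitting versus DMSO.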

[9] = read-out: ABC Transporter (ABCB1), ABCB1 (gene 5243); assay: LTEA_HepaRG_ABCB1: Life Technologies and Expression Analysis (LTEA) Assay for ABC Transporter (ABCB1) using HepaRG (AID 2283460); conditions: mRNA level, 48 h; actives raise or lower the signal
In short: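 Differentiated human HepaRG cells, plated 48 h then switched to serum-free induction medium, were exposed in duplicate to eight half-log concentrations up to 100 uM in 0.5% DMSO for 48 h. ABCB1 mRNA was measured by TaqMan qRT-PCR, normalized to ACTB/GAPDH/POLR2A.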

[10] = CEETOX_H295R_TESTO: CeeTox H295R High-throughput Steroidogenesis Assay for Testosterone (TESTO) (AID 2283457); conditions: actives raise or lower the signal
Method: CEETOX_H295R is a cell-based, multiplexed-readout assay that uses H295R, a human adrenal gland cell line, with measurements taken at 48 hours after chemical dosing in a 96-well plate.CEETOX_H295R_TESTO is one of 23 assay component(s) measured or calculated from the CEETOX_H295R assay. It is designed to make measurements of hormone induction, a form of inducible reporter, as detected with […] by HPLC-MS-MS technology.Data from the assay component CEETOX_H295R_TESTO was analyzed into 1 assay endpoint. This assay endpoint, CEETOX_H295R_TESTO, was analyzed with bidirectional fitting relative to DMSO as the negative control and baseline of activity. Using a type of inducible reporter, gain or loss-of-signal activity using HPLC-MS-MS was used to understand synthesis of Testosterone in H295R cell line at 48hr of chemical exposure. To generalize the intended target to other relatable targets, this assay endpoint is annotated to the steroid hormone intended target family, where the subfamily is androgens.
Cell culture and media preparation procedures were conducted in accordance with OECD Test No. 456 guidelines, with minor modifications. H295R cells (ATCC CRL-2128) were expanded for 5 passages and frozen in batches in liquid nitrogen. Prior to the steroidogenesis assay, H295R cells were thawed and passed at least 4 times. The maximum passage was 10. Cells were maintained in a 1:1 mixture of DMEM/F12 supplemented with 5ml/L ITS+ Premix (BD Bioscience) and 12.5 ml/L Nu-Serum (BD Bioscience). After seeding cells into 96-well plates at 50-60% confluency, cells were allowed to adhere overnight. […] Test chemicals were incubated for 48 hours, then the medium was removed and split into 2 vials containing approximately 75uL each, and stored at -80 C prior to hormone analysis. For steroid quantification, media samples were shipped to OpAns, LLC (Durham, NC) on dry ice, and samples were thawed to room temperature prior to liquid-liquid extraction. Steroid hormones were extracted from media samples using methyl tertbutyl ether (MTBE). An extra derivatization with dansyl chloride was included for estrogen (estrone and estradiol) detection only. Steroid hormones were separated by HPLC, eluted using a reverse phase C18 gradient with electrospray positive ionization, followed by quantification by tandem mass spectrometry (MS/MS). Data were acquired on a MassHunter Workstation Acquisition version B03.01 (Agilent Technologies, Inc.) and processed using MassHunter Quantitative Analysis for QQQ. Accuracy was determined for each hormone analyte from 3 standards to determine upper and lower limits of quantification (ULOQ and LLOQ, respectively) using a 7-point standard curve. Precision and accuracy of the extraction and quantification methods were calculated as the percent relative standard deviation (%RSD) of the spiked standards and percent spiked standard recovered, respectively. […] Test medium was removed following chemical exposure, and cell viability was evaluated in the same wells by MTT. MTT procedures were as follows: after removal of test medium, 500 uL of 0.5 mg/ml of 3-[4,5-dimethylthiazol-2-y]2,5-diphenyltetrazoliumbromide solution was added to the cells. Following a 4-hour incubation at 37 C and 5% CO2 to allow formazan-crystal formation, the MTT solution was removed and blue formazan salt crystals were solubilized using 500uL anhydrous isopropanol with shaking for 20 minutes. Absorbance was read at 570 and 650nm using a Packard Fusion microplate reader. Background correction of absorbance units was used to determine percent change relative to controls. […] When a test chemical reduced cell viability to 20% - 70%, the test chemical was diluted 10-fold and re-evaluated, but if cell viability was <20%, then the test chemical was diluted 100-fold and re-evaluated. Test chemical dilutions were made until cell viability was >/=70%. MTT assays were also conducted for duplicates of all concentrations of chemicals tested in concentration-response studies. […]

Measured: AC50

CC(CO)OC(C)CO (stereo unspecified) (tested in a mixture with another compound)
inactive: [1] | [2] | [3] | [5] | [6] | [7] | [8] | [9]
active: [4] 50 µM

Cc1ccc(C(C)C)c(O)c1
inactive: [1] | [2] | [3] | [4] | [5] | [6] | [7] | [8] | [9]

CNC(=O)[C@H]1O[C@@H](n2cnc3c(NCc4cc(Cl)ccc4OCc4cc(C)no4)ncnc32)[C@H](O)[C@@H]1N
inactive: [1] | [2] | [3] | [4] | [5] | [6] | [7] | [8] | [9]

CC1=C(/C=C/C(C)=C/C=C/C(C)=C/CO)C(C)(C)CCC1
active: [4] 64.1 µM | [9] 52.2 µM
inactive: [1] | [2] | [3] | [5] | [6] | [7] | [8]

CN[C@H]1CC[C@@H](c2ccc(Cl)c(Cl)c2)c2ccc(S(N)(=O)=O)cc21
active: [2] 50 µM | [3] 34.1 µM | [4] 76.5 µM | [9] 89.3 µM
inactive: [1] | [5] | [6] | [7] | [8]

Cc1ccc(C)c(O)c1C
active: [4] 68 µM
inactive: [1] | [2] | [3] | [5] | [6] | [7] | [8] | [9]

CC(=O)C(C)=CC1C(C)=CCCC1(C)C (stereo unspecified)
inactive: [1] | [2] | [3] | [4] | [5] | [6] | [7] | [8] | [9]

Cc1ccc2ncccc2c1
inactive: [1] | [2] | [3] | [5] | [6] | [8] | [9]
active: [4] 50 µM

O=c1c(O)c(-c2ccc(O)c(O)c2)oc2cc(O)cc(O)c12
active: [3] 80 µM | [4] 0.634 µM
inactive: [1] | [2] | [5] | [6] | [8]

C[Si]1(C)O[Si](C)(C)O[Si](C)(C)O[Si](C)(C)O1
inactive: [1] | [2] | [3] | [4] | [5] | [6] | [8] | [9]

Nc1nc(N)c2nc(CNc3ccc(C(=O)N[C@@H](CCC(=O)O)C(=O)O)cc3)cnc2n1
inactive: [1] | [2] | [3] | [4] | [5] | [6] | [7] | [8] | [9]

C=CCOC(=O)c1ccccc1C(=O)OCC=C
active: [4] 50 µM
inactive: [1] | [2] | [3] | [5] | [6] | [7] | [8] | [9]

Oc1ccc2c(c1)OC[C@@H](N1CCC(O)(c3ccc(F)cc3)CC1)[C@H]2O
inactive: [1] | [2] | [3] | [4] | [5] | [6] | [7] | [8] | [9]

CCCc1cc(=O)[nH]c(=S)[nH]1
inactive: [1] | [2] | [3] | [5] | [6] | [7] | [8] | [9]
active: [4] 50 µM

Oc1ccc2ccccc2c1N=Nc1ccccc1
inactive: [6] | [7] | [9]
active: [1] 9.92 µM | [2] 9.92 µM | [3] 10.4 µM | [4] 0.14 µM | [5] 11.3 µM | [8] 7.86 µM

CC1(C)NC(=O)NC1=O
inactive: [1] | [2] | [3] | [4] | [5] | [6] | [7] | [8] | [9]

c1cc(-c2ccncc2)ccn1
inactive: [1] | [2] | [3] | [5] | [6] | [7] | [8] | [9]
active: [4] 50 µM

COc1ccc(S(=O)(=O)N2C(=O)[C@@](c3ccccc3OC)(N3C[C@H](O)C[C@H]3C(=O)N(C)C)c3cc(Cl)ccc32)c(OC)c1
inactive: [4] | [5] | [10] | [8] | [9]
active: [1] 85.5 µM | [2] 23.7 µM | [3] 43.3 µM | [6] 35.9 µM

FC(F)(F)C(F)(F)C(F)(F)C(F)(F)C(F)(F)C(F)(F)CCI
inactive: [1] | [2] | [3] | [4] | [5] | [6] | [7] | [8] | [9]

COc1ccc2c(c1)c(CC(=O)O)c(C)n2C(=O)c1ccc(Cl)cc1
inactive: [1] | [2] | [3] | [4] | [5] | [6] | [7] | [8] | [9]
